Experimental data published in PubChem BioAssay (NCATS).
Inconclusive results are not listed. Active and inactive are the calls of the source. The call rests on the fitted dose curve; in most records, active means well fitted inhibition curve with a large enough effect; inconclusive means small, poorly fitted or top-dose-only effect; inactive means flat fitted curve, though single readings scatter.

Key:
Test in all cases: qHTS profiling for inhibitors of Plasmodium falciparum proliferation (AID 504749); further: nearly all actives have a fitted effect of over 60% in size
Details in all cases: P. falciparum in erythrocytes, SYBR Green DNA, 72 h; series mostly up to 28.7 µM
CP247 = test system: CP247
In short: (§1)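 Each compound contacts P. falciparum-infected red blood cells for 72 h at 37 C; lysis buffer (Tris, EDTA, saponin, Triton X, SYBR Green I) is added and fluorescence measured next morning; values normalized to controls.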

CP250 = test system: CP250
In short: as §1

CP252 = test system: CP252
In short: as §1

CP256 = test system: CP256
In short: as §1

CP260 = test system: CP260
In short: as §1

CP262 = test system: CP262
In short: as §1

CP265 = test system: CP265
In short: as §1

CP266 = test system: CP266
In short: as §1

CP268 = test system: CP268
In short: as §1

CP269 = test system: CP269
In short: as §1

CP286 = test system: CP286
In short: as §1

CP291 = test system: CP291
In short: as §1

CP297 = test system: CP297
In short: as §1

CP305 = test system: CP305
In short: as §1

CP315 = test system: CP315
In short: as §1

CP325 = test system: CP325
In short: as §1

CP329 = test system: CP329
In short: as §1

CP335 = test system: CP335
In short: as §1

DFO2036 = test system: DFO2036
In short: as §1

DIV14 = test system: DIV14
In short: as §1

Measured: Potency

COc1cc2c(cc1OC)C1CC(=O)C(CC(C)C)CN1CC2 (stereo not given)
inactive: CP247 | CP250 | CP252 | CP256 | CP260 | CP262 | CP265 | CP266 | CP268 | CP269 | CP286 | CP291 | CP297 | CP305 | CP315 | CP325 | CP329 | CP335 | DFO2036 | DIV14

Cc1cc2cc3c(C)cc(=O)oc3c(C)c2o1
inactive: CP247 | CP250 | CP252 | CP256 | CP260 | CP262 | CP265 | CP266 | CP268 | CP269 | CP286 | CP291 | CP297 | CP305 | CP315 | CP325 | CP329 | CP335 | DFO2036 | DIV14

O=C(O)CCNC(=O)c1ccc(N=Nc2ccc(O)c(C(=O)O)c2)cc1
inactive: CP247 | CP250 | CP252 | CP256 | CP260 | CP262 | CP265 | CP266 | CP268 | CP269 | CP286 | CP291 | CP297 | CP305 | CP315 | CP325 | CP329 | CP335 | DFO2036 | DIV14

CCOc1cc(CC(=O)N[C@@H](CC(C)C)c2ccccc2N2CCCCC2)ccc1C(=O)O
inactive: CP247 | CP250 | CP252 | CP256 | CP260 | CP262 | CP265 | CP266 | CP268 | CP269 | CP286 | CP291 | CP297 | CP305 | CP315 | CP325 | CP329 | CP335 | DFO2036 | DIV14

Nc1cccc2c1CN(C1CCC(=O)NC1=O)C2=O (stereo not given)
inactive: CP247 | CP250 | CP252 | CP256 | CP260 | CP262 | CP265 | CP266 | CP268 | CP269 | CP286 | CP291 | CP297 | CP305 | CP315 | CP325 | CP329 | CP335 | DFO2036 | DIV14

CCCOc1ccc2nc(NC(=O)OC)[nH]c2c1
inactive: CP247 | CP250 | CP252 | CP256 | CP260 | CP262 | CP265 | CP266 | CP268 | CP269 | CP286 | CP291 | CP297 | CP305 | CP315 | CP325 | CP329 | CP335 | DFO2036 | DIV14

O=C(NC(Cc1cc(=O)[nH]c2ccccc12)C(=O)O)c1ccc(Cl)cc1 (stereo not given)
inactive: CP247 | CP250 | CP252 | CP256 | CP260 | CP262 | CP265 | CP266 | CP268 | CP269 | CP286 | CP291 | CP297 | CP305 | CP315 | CP325 | CP329 | CP335 | DFO2036 | DIV14

O=C(O)c1cccc(-c2noc(-c3ccccc3F)n2)c1
inactive: CP247 | CP250 | CP252 | CP256 | CP260 | CP262 | CP265 | CP266 | CP268 | CP269 | CP286 | CP291 | CP297 | CP305 | CP315 | CP325 | CP329 | CP335 | DFO2036 | DIV14

CCOC(=O)c1c(C)n(C)c2ccc(O)cc12
inactive: CP247 | CP250 | CP252 | CP256 | CP260 | CP262 | CP265 | CP266 | CP268 | CP269 | CP286 | CP291 | CP297 | CP305 | CP315 | CP325 | CP329 | CP335 | DFO2036 | DIV14

CC1(C)CCC(C)(C)c2cc(NC(=O)c3ccc(C(=O)O)cc3)ccc21
inactive: CP247 | CP250 | CP252 | CP256 | CP260 | CP262 | CP265 | CP266 | CP268 | CP269 | CP286 | CP291 | CP297 | CP305 | CP315 | CP325 | CP329 | CP335 | DFO2036 | DIV14

N[C@@H](Cc1cc(I)c(Oc2cc(I)c(O)c(I)c2)c(I)c1)C(=O)O
inactive: CP247 | CP250 | CP252 | CP256 | CP260 | CP262 | CP265 | CP266 | CP268 | CP269 | CP286 | CP291 | CP297 | CP305 | CP315 | CP325 | CP329 | CP335 | DFO2036 | DIV14

C[C@]12CCC(=O)C=C1CC[C@@H]1[C@H]2[C@@H](O)C[C@@]2(C)[C@H]1CC[C@]2(O)C(=O)CO
inactive: CP247 | CP250 | CP252 | CP256 | CP260 | CP262 | CP265 | CP266 | CP268 | CP269 | CP286 | CP291 | CP297 | CP305 | CP315 | CP325 | CP329 | CP335 | DFO2036 | DIV14
